# According to the supplement of paper PMC6555819:
# Experiments:
# Assay in all cases: PBM binding z-score (relative to random genomic background probes); higher = stronger binding; sequences stand for … in GC…GCGATTGACAGCGTAGAATGAAGG
# [1] = tested on: FXR:RXRa (NR concentration 270 nM, RXRa partner concentration 90 nM)
# Procedure, shortened: (§1)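 For binding z-scores, the reference was random background probes on custom Agilent 4×180K protein-binding microarrays. These arrays were incubated 1 h with ligand-free nuclear receptor dimers in PBS pH 7.4, 2% milk, 0.02% Triton X-100, 1 mM DTT, 0.2 mg/mL BSA and 0.4 mg/ml salmon testes DNA. Fluorescence was scanned after antibody detection of each partner (one per run) and regression-normalized.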
# [2] = tested on: LXRa:RXRa (NR concentration 270 nM, RXRa partner concentration 90 nM)
# Procedure, shortened: as §1
# [3] = tested on: LXRa homodimer (NR concentration 270 nM)
# Procedure, shortened: as §1
# [4] = tested on: LXRb:RXRa (NR concentration 270 nM, RXRa partner concentration 90 nM)
# Procedure, shortened: as §1
# [5] = tested on: LXRb homodimer (NR concentration 270 nM)
# Procedure, shortened: as §1
# [6] = tested on: PPARa:RXRa (NR concentration 270 nM, RXRa partner concentration 90 nM)
# Procedure, shortened: as §1
# [7] = tested on: PPARg:RXRa (NR concentration 180 nM, RXRa partner concentration 90 nM)
# Procedure, shortened: as §1
# [8] = tested on: PPARg:RXRa 270nM:90nM, anti-RXR (NR concentration 270 nM, RXRa partner concentration 90 nM)
# Procedure, shortened: as §1
# [9] = tested on: PPARg:RXRa 30nM:10nM, anti-RXR (NR concentration 30 nM, RXRa partner concentration 10 nM)
# Procedure, shortened: as §1
# [10] = tested on: PPARg:RXRa 90nM:30nM, anti-RXR (NR concentration 90 nM, RXRa partner concentration 30 nM)
# Procedure, shortened: as §1
# [11] = tested on: PPARg:RXRa DBDmut IVT, anti-RXR (DBD mutation: RXRa K156A/R161A, NR concentration 270 nM, RXRa partner concentration 90 nM)
# Procedure, shortened: as §1
# [12] = tested on: PPARg:RXRa IVT, anti-PPARg (NR concentration 270 nM, RXRa partner concentration 90 nM)
# Procedure, shortened: as §1
# [13] = tested on: PPARg DBDmut:RXRa IVT, anti-PPARg (DBD mutation: PPARg1 K132A/R137A, NR concentration 270 nM, RXRa partner concentration 90 nM)
# Procedure, shortened: as §1
# [14] = tested on: PPARg DBDmut IVT, anti-PPARg (DBD mutation: PPARg1 K132A/R137A, NR concentration 270 nM)
# Procedure, shortened: as §1
# [15] = tested on: PPARg homodimer (NR concentration 180 nM)
# Procedure, shortened: as §1
# [16] = tested on: PXR:RXRa (NR concentration 270 nM, RXRa partner concentration 90 nM)
# Procedure, shortened: as §1
# [17] = tested on: PXR homodimer (NR concentration 270 nM)
# Procedure, shortened: as §1
# [18] = tested on: RARa:RXR (NR concentration 270 nM, RXRa partner concentration 90 nM)
# Procedure, shortened: as §1
# [19] = tested on: RARa homodimer (NR concentration 270 nM)
# Procedure, shortened: as §1
# [20] = tested on: RARb:RXRa (NR concentration 270 nM, RXRa partner concentration 90 nM)
# Procedure, shortened: as §1
Sequence,PBM binding z-score [1],PBM binding z-score [2],PBM binding z-score [3],PBM binding z-score [4],PBM binding z-score [5],PBM binding z-score [6],PBM binding z-score [7],PBM binding z-score [8],PBM binding z-score [9],PBM binding z-score [10],PBM binding z-score [11],PBM binding z-score [12],PBM binding z-score [13],PBM binding z-score [14],PBM binding z-score [15],PBM binding z-score [16],PBM binding z-score [17],PBM binding z-score [18],PBM binding z-score [19],PBM binding z-score [20]
CAAACTAGGTCAGGAAAGGTCAAAGTCGAATGAC,6.17,6.74,6.35,6.12,1.93,6.08,8.46,6.82,4.45,6.88,7.59,8.02,3.96,1.14,6.11,6.57,2.16,6.83,3.88,5.36
CCGAGTGGGGCAGAAAGGTTACCATACCATCCGG,0.579,0.723,0.104,0.959,-0.975,2.23,1.76,2.79,0.657,2.3,1.16,1.76,-1.17,-1.29,0.799,1.05,0.126,1.5,-0.131,1.63
AGAACGAGGGCAAGCTGAGTTGATAGCAGAGTAG,0.521,0.295,-0.476,0.14,-0.878,1.4,1.32,1.19,0.0687,0.484,3.94,2.42,0.0132,-0.565,0.238,1.13,0.458,0.426,-0.421,2.46
TCATATAGGTAAAGGGTGAAAGTCGGTGTGGTAA,1.34,1.71,0.489,1.71,0.233,4.48,7.16,7.21,7.16,7.63,4.48,4.59,0.928,1.03,1.99,1.31,0.961,2.03,2.05,1.46
CTCGAAAGGTCGTGCTCAGGTTAGTATACCAAAC,5.58,4.22,0.511,3.78,0.719,5.12,2.57,3.75,0.966,2.37,0.848,1.77,0.0664,0.423,2.46,3.94,0.392,4.55,0.346,4.09
TCATATAGGTAAGTGCTAGGTGAAAGTCCGATCT,0.366,0.752,0.094,0.207,0.122,0.896,0.556,2.06,3.39,2.49,3.42,2.48,0.55,0.697,0.802,0.193,0.147,0.223,1.04,0.4
TCGAGTAGGTTAGTCGGGCCATTCAGCCAACATA,-0.164,-0.373,-0.481,-0.437,-1.41,0.324,-0.134,0.911,0.94,0.798,1.97,1.9,-0.829,-1.18,-0.154,-0.339,-0.506,-0.314,-1,0.287
